High-throughput results from PubChem.
RE007 growth inh: qHTS Assay for Inhibitors of the HIV-1 protein Vpr | 360,000 compounds, 0.21% hits | S. pombe RE007 Vpr strain, BacTiter-Glo ATP luminescence, 24 h | Potency, µM (highest dose often 92.2 µM), most hits filed as inhibitors; active means well fitted falling curve with a large enough effect; inconclusive means small, poorly fitted or top-dose-only effect; inactive means no such curve, though single readings can be large or run the other way; further: nearly all actives have a fitted effect of over 50% in size
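Fission yeast strain RE007, carrying one chromosomally integrated HIV-1 vpr copy, was seeded at OD 0.01 in PMG+AL medium with 23 nL pinned compound. After 24 h at 30 °C and 99% humidity, viability was read by BacTiter-Glo luminescence.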
AMA1-RON2 inh: qHTS for Inhibitors of AMA1-RON; Towards Development of Antimalarial Drug Lead: Primary Screen; Plasmodium falciparum AMA1 (3D7) - RON2 peptide interaction; AlphaScreen AMA1-biotinylated RON2 peptide binding; Potency, µM (highest dose often 58.2 µM), hits mostly inhibitors; 360,000 compounds, 0.2% hits; AID 720542, 2013; further: nearly all actives have a fitted effect of over 45% in size
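AMA1 (3D7) with his tag at 25 nM final met compounds first, then biotinylated RON2 peptide at 25 nM; detection used donor plus acceptor beads, 10 µg/mL apiece, read by AlphaScreen after 30 min at room temperature.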
AmpC no deterg: qHTS Inhibitors of AmpC Beta-Lactamase (assay without detergent); P00811; AmpC nitrocefin hydrolysis, absorbance 480 nm, 0.0001% Triton; Potency, µM (highest dose often 57.1 µM), most hits filed as inhibitors; 330,000 compounds, 0.52% hits; further: nearly all actives have a fitted effect of over 20% in size
Target sequence (P00811 whole entry, looked up): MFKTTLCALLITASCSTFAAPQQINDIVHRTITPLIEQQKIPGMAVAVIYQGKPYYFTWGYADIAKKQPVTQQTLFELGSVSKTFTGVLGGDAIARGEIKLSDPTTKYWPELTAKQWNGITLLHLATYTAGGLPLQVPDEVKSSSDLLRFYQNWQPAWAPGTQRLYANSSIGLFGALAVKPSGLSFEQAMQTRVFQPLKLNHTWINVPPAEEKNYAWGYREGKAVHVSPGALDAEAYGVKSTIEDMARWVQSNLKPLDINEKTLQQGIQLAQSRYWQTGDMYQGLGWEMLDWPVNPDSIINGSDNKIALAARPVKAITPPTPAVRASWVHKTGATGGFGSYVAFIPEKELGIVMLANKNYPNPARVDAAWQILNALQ
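AmpC (5.3 nM in the dispensed reagent) in 20 mM phosphate pH 7.0 with 0.01% (detergent screen) or 0.0001% Triton X-100 was preincubated with compounds for 15 min at room temperature. Nitrocefin was then added from an 800 uM solution, and hydrolysis was followed at 480 nm.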
Sm TGR inh: qHTS Assay for the Inhibitors of Schistosoma Mansoni Peroxiredoxins; Schistosoma mansoni thioredoxin glutathione reductase (TGR), Q962Y6; purified TGR, DTNB reduction, TNB absorbance 405 nm; Potency, µM (series often up to 114 µM), hits mostly inhibitors; 360,000 compounds, 3% hits; AID 485364, 2010; further: nearly all actives have a fitted effect of over 60% in size
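TGR 20 nM + NADPH 100 uM (dispensed conc.), cpd preinc 15 min RT; start with NADPH (500 uM addition) then DTNB (15 mM addition). Kinetic TNB absorbance, 405 nm filter. Four-parameter Hill fit across titration.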
AmpC detergent: qHTS Inhibitors of AmpC Beta-Lactamase (assay with detergent); 370,000 compounds, 0.041% hits; Potency, µM (series often up to 114 µM), most hits filed as inhibitors; P00811; AmpC hydrolysis of nitrocefin, absorbance 480 nm, 0.01% Triton; further: nearly all actives have a fitted effect of over 25% in size
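AmpC (5.3 nM in the dispensed reagent) in 20 mM phosphate pH 7.0 with 0.01% (detergent screen) or 0.0001% Triton X-100 was preincubated with compounds for 15 min at room temperature. Nitrocefin was then added from an 800 uM solution, and hydrolysis was followed at 480 nm.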
Each line names hits and unclear results; the compound was inactive in the other large screens. An excerpt weighted towards active compounds, which were near 3.2% of everything screened. Unless noted, the call rests on the fitted dose curve; in most records, active means well fitted curve in the direction sought with a large enough effect; inconclusive means small, poorly fitted or top-dose-only effect, or another doubt; inactive means no such curve, though single readings can be large; an effect the other way counts as inactive or inconclusive.

O=c1cc(CO)oc(C(Nc2ccccn2)c2ccccc2Cl)c1O (stereo unspecified)	Sm TGR inh inconclusive
Cc1ccc(NC(=O)CC2SC(=NC3CCCCC3)NC2=O)cc1 (stereo unspecified)	Sm TGR inh 50.1µM
Oc1cccc(NC(=S)Nc2cccnc2)c1	Sm TGR inh 50µM
Cc1ccc(-n2cnc3cc(C(=O)NCc4ccccc4Cl)ccc32)c(C)c1	none (no result: RE007 growth inh, AMA1-RON2 inh, AmpC no deterg)
CN1CCN(c2ccc(Cl)cc2NC(=O)CCN2C(=O)c3ccccc3C2=O)CC1	Sm TGR inh 39.8µM
O=C(CCN1CCc2ccccc2C1)c1ccc2c(c1)OCCO2	RE007 growth inh 7.94µM, Sm TGR inh 0.282µM
COc1cc(C(=O)CCN2CCC(c3ccccc3)C2)cc(OC)c1OC (stereo unspecified)	RE007 growth inh inconclusive, Sm TGR inh 0.282µM
CCN(CC)c1ccc2c(C)c(Cl)c(=O)oc2c1	none
O=C(/C=C/c1ccccc1Cl)c1cccnc1	RE007 growth inh inconclusive, Sm TGR inh 13µM
Cc1ccc(-c2nnc(Nc3ccc(O)cc3)c3ccccc23)cc1S(=O)(=O)N1CCN(C)CC1	Sm TGR inh inconclusive (no result: RE007 growth inh, AMA1-RON2 inh, AmpC no deterg)
C#CCOCCOCCOCCNc1nc(N2CCN(C(=O)CCCCCCCCCCNC(=O)Cn3cc(CCCCCN)nn3)CC2)nc(N2CCN(C(=O)CCCCCCCCCCNC(=O)[C@@H](CCC(=O)O)n3cc(CCCCCN)nn3)CC2)n1	Sm TGR inh 50.1µM
O=C(/C=C/c1ccccc1Cl)c1ccc(O)cc1	Sm TGR inh 45µM
CCN(CC)c1ccc(/C=C2\C(=O)N(c3nnc(C)c(=O)[nH]3)N=C2C)cc1	AMA1-RON2 inh 14.1µM
COc1ccc(O)c(/C=N/NC(=S)Nc2cccc(S(=O)(=O)N(C)C)c2)c1	AmpC detergent inconclusive
Cc1ccccc1CN1C(=O)c2ccccc2Sc2ccc(C(=O)OCc3ccco3)cc21	none (no result: RE007 growth inh, AMA1-RON2 inh, AmpC no deterg)
O=C(Cn1cc(/C=N/NC(=O)c2cccc3ccccc23)c2ccccc21)Nc1ccc(F)cc1	none
CCOc1ccccc1NC(=O)C(=O)Nc1ccc2nc3n(c(=O)c2c1)CCCCC3	none (no result: RE007 growth inh, AMA1-RON2 inh, AmpC no deterg)
CCN(CC)CCN(Cc1cc2cc3c(cc2[nH]c1=O)OCCO3)C(=S)NCCCN(C)C	Sm TGR inh inconclusive
N#Cc1c(N)nc(SCc2ccccc2)c(C#N)c1-c1ccco1	Sm TGR inh 50.1µM, AmpC detergent inconclusive
COc1ccc(S(=O)(=O)N(C)C2CCN(C)CC2)cc1	AmpC no deterg 10µM, AmpC detergent inconclusive
COc1ccc(O)c(C(=O)c2coc(=N)c(C(=O)Nc3ccc(SC(F)F)cc3)c2)c1	AmpC no deterg 14.1µM
COC(=O)CCCC1=CC2=C(c3ccccc3)C(=O)C(C)(OC(=O)C3CCCC3)C(=O)C2=CN1Cc1ccco1 (stereo unspecified)	Sm TGR inh 22.4µM
Cc1[nH]c2ccccc2c1/C=N/NC(=O)c1ccccc1	none (no result: RE007 growth inh)
COc1ccc(-c2cc(C(F)(F)F)nc(SCC(=O)N(C)Cc3ccccc3)n2)cc1	none (no result: RE007 growth inh, AMA1-RON2 inh, AmpC no deterg)
COc1ccc(CCNC(=O)c2cc3sc(Cl)cc3n2C)cc1OC	AmpC no deterg 50.1µM, AmpC detergent inconclusive
COn1c2c(c3c4nonc4ccc31)CCCC2	Sm TGR inh 28.2µM
CN(C)S(=O)(=O)c1cccc(NC(=S)NCc2ccco2)c1	Sm TGR inh 35µM
CCOC(=O)c1ccc(N2C(=O)C3C(C2=O)C(C(=O)c2ccc(Cl)cc2)N2CCCC32)cc1 (stereo unspecified)	RE007 growth inh inconclusive, Sm TGR inh 15.8µM
O=C(NC(=S)NC1CCN(Cc2ccccc2)CC1)c1ccc(F)cc1	none
CC1(C)Cc2c(sc3c2C(=O)NC(c2cccnc2)N3)CO1 (stereo unspecified)	AmpC detergent inconclusive
COc1ccc(NC(=O)C(C)n2nc(-c3cc(C)ccc3C)c3c(c2=O)CCCC3)cc1 (stereo unspecified)	none (no result: RE007 growth inh, AMA1-RON2 inh, AmpC no deterg)
